# Source: PubChem (National Center for Advancing Translational Sciences (NCATS))
# Shown are actives, neighbours in structure and some others; about 12% of the full set was active somewhere.
# Pf growth 48h – P. falciparum growth inhibition at 48 hours (one generation); P. falciparum luciferase growth in erythrocytes, 48 h; Potency, µM (top dose mostly 28.7 µM), without a hit: top-dose activity change, negative = inhibition, most hits filed as inhibitors; 310,000 compounds, 5.9% hits; AID 504832; further: on the % scale 0 is the no-effect control and ±100 the full control effect
#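 Here the parasites carry a stable luciferase gene and grow inside erythrocytes in Albumax-based RPMI medium with compound for one erythrocytic cycle. Activity is scored as loss of luminescent signal.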
# Pf growth 96h – P. falciparum growth inhibition at 96 hours. AID 504834. 320,000 compounds, 6.9% hits. P. falciparum luciferase reporter growth, 96 h. Potency, µM (top dose mostly 28.7 µM), inactives show top-dose activity change, negative = inhibition, most hits filed as inhibitors; further: on the % scale 0 is the no-effect control and ±100 the full control effect
#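 Two parasite generations (96 h, 37 C, 5% CO2) of compound exposure in infected erythrocytes (0.05% parasitemia, 2% hematocrit). Luciferase-reporter P. falciparum; decreased luminescence indicates inhibited growth, aimed at apicoplast-acting delayed death.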
# Sm TGR inh – inhibitors of Schistosoma mansoni thioredoxin glutathione reductase. Q962Y6. purified TGR, DTNB reduction, TNB absorbance 405 nm. Potency, µM (top dose mostly 114 µM), for the others: at the top dose activity change, negative = inhibition, hits mostly inhibitors. 360,000 compounds, 3% hits; further: on the % scale 0 is the no-effect control and ±100 the full control effect; nearly all actives have a fitted effect of over 60% in size
#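 Kinetic colorimetric format: TGR-catalysed, NADPH-driven DTNB reduction monitored via TNB absorbance. Enzyme dispensed at 20 nM; compound exposure 15 min at room temperature before reaction start.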
# SARS PLpro yeast – inhibitors of SARS-CoV papain-like protease in yeast; S. cerevisiae expressing SARS-CoV PLpro, growth rescue; Potency, µM (top dose mostly 32.9 µM), inactives show top-dose activity, positive = growth rescue, usual class: activators; 330,000 compounds, 0.19% hits; calls by dose curve; further: 0% is about no effect; nearly all actives have a fitted effect of over 55% in size
# * = called active by the depositor; u = inconclusive; x = no result given. Unless noted, the call rests on the fitted dose curve; in most records, active means well fitted curve in the direction sought with a large enough effect; inconclusive means small, poorly fitted or top-dose-only effect, or another doubt; inactive means no such curve, though single readings can be large; an effect the other way counts as inactive or inconclusive. Potency means the concentration at half of the fitted maximal effect.
SMILES,Pf growth 48h,Pf growth 96h,Sm TGR inh,SARS PLpro yeast
CCC(=O)C1CCCN(C(=O)c2ccc3nc(-c4cccc(OC)c4)oc3c2)C1 (centres undefined),217%,u,-25%,-1%
COC(=O)N1c2ccccc2CCc2ccccc21,7.4µM*,36%,1%,1%
COc1ccc(S(=O)(=O)N(CC(=O)Nc2ccccc2Cl)Cc2ccccc2)cc1,x,x,2%,x
CC(C)(C)C(=O)Nc1cc2c3c(c1)CCC(=O)N3CCC2,17%,9%,-7%,-2%
Nc1nc(Br)c2c(F)cccc2c1-c1ccc(Cl)cc1,u,13µM*,-22%,10%
CC1(C)CC(=O)C(C=Nc2ccc3[nH]ncc3c2)=C(O)C1,5%,10µM*,-1%,-5%
COc1ccc(-c2cc(C)no2)cc1S(=O)(=O)N1CCCN(Cc2ccccc2Cl)C1,u,12µM*,6%,6%
O=c1c2ccccc2c(C=Nc2ccccc2O)c(O)n1-c1nccs1,13µM*,u,-20%,-2%
CC(Oc1ccc(Cl)cc1Cl)c1nc(-c2ccc(NC(=O)c3ccco3)cc2)no1 (centres undefined),x,0.93µM*,-11%,-35%
NC(=O)c1sc2nc3c(c(-c4ccco4)c2c1N)CCC3,-3%,13%,-25%,-11%
CC(C)c1ccc(NC(=O)c2cc(S(=O)(=O)NCC3COc4ccccc4O3)ccc2F)cc1 (centres undefined),u,2.9µM*,1%,-37%
COC(=O)[C@@]12CCCN1[C@H](c1ccc(-c3ccccc3)cc1)[C@H]1C(=O)N(C)C(=O)[C@H]12,10µM*,u,-25%,-6%
CC1CCCCN1CCCNC(=O)Cn1ncc2c3ccccc3n(Cc3ccccc3)c2c1=O (centres undefined),x,x,0%,x
Cc1ccc(CN2CCN(Cc3cccn3-c3ccccn3)CC2CCO)cc1 (centres undefined),-1%,46%,-20%,0%
CNCC(C)COc1ccccc1OCc1ccccc1 (centres undefined),u,12µM*,6%,28%
O=C(CCNNC(=O)c1ccncc1)NCc1ccccc1,-8%,u,40µM*,1%
CCN(Cc1ccccc1)C(=O)CCS(=O)(=O)c1ccc2c(c1)n(C)c(=O)c(=O)n2C,-28%,3.7µM*,-2%,-2%
CCOc1ccccc1CNC(=O)c1ccc2nc(CCc3ccccc3)oc2c1,x,x,6%,x
Cc1cc(C)c(C(=O)N2CCCC(CNS(=O)(=O)c3cccs3)C2)o1 (centres undefined),3%,-20%,-3%,-1%
COc1ccc(OCC(=O)C2CC2)c(C#N)c1,1.9µM*,234%,-4%,0%
O=Nc1c(O)n(Cc2ccc(Cl)c(Cl)c2)c2ccccc12,u,9.3µM*,11%,-23%
O=C(Nc1ccc(C(=O)OCc2cc(=O)n3c4c(sc3n2)CCCC4)cc1)c1ccc(F)cc1,x,x,-2%,x
CCN(Cc1cc(OC)c(OC)c(OC)c1)C(=S)Nc1cccc(SC)c1,u,10µM*,-6%,1%
COc1ccccc1NC(=O)CSCC(=O)N1c2ccccc2CCc2ccccc21,u,5.9µM*,-10%,9%
O=C(O)CCCN=Cc1c(O)c2ccccc2oc1=O,5%,10µM*,-3%,0%
SMILES,Pf growth 48h,Pf growth 96h,Sm TGR inh,SARS PLpro yeast
CC1CCCC(NC(=O)CCS(=O)(=O)c2ccc3c(c2)NC(=O)CS3)C1C (centres undefined),-10%,13µM*,-7%,0%
Cc1ccc(NC(=O)CN2CCCC2c2cccs2)cc1S(=O)(=O)N1CCCCC1 (centres undefined),9.3µM*,u,0%,0%
CCN(CC)CCCN(C(=O)c1ccc(OC)cc1)c1nc(-c2ccc(OC)cc2)cs1,1.3µM*,-29%,-7%,-1%
COC(=O)CNC(c1ccccc1)c1cc(Br)ccc1NC(=O)CCN1CCOCC1 (centres undefined),-16%,25%,8.9µM*,-108%
Cc1ccc2cc(COC(=O)c3ccco3)c(=O)[nH]c2c1,4%,x,45µM*,-14%
COc1ccc(-c2csc(N(CCCN(C)C)C(=O)c3cc(OC)c(OC)c(OC)c3)n2)cc1,u,u,0%,2%
Cc1ccccc1NC(=O)c1cc(=O)c2ccccc2o1,48%,30%,3%,1%
COc1cc(/C=c2\s/c(=C\C(=O)C(C)(C)C)[nH]c2=O)cc(OC)c1OC,u,u,4%,0%
COc1ccc(NS(=O)(=O)c2cccc(C(=O)N3CCN(Cc4cc(OC)ccc4OC)CC3)c2)cc1,u,u,2%,0%
CCCCCCOc1ccc(N2C(=O)CC(N3CCC(C(=O)OCC)CC3)C2=O)cc1 (centres undefined),9%,145%,4%,-26%
CC(OC(=O)c1ccc2c(c1)NC(=O)CS2)C(=O)c1ccc(F)cc1 (centres undefined),x,x,x,-8%
COc1ccc(OC)c(CN2CCN(C(=O)[C@@H](NC(=O)c3cccc(C)c3)C(C)C)CC2)c1,10µM*,u,2%,2%
COc1ccc(-n2c(SCc3ccc([N+](=O)[O-])cc3)nnc2-c2ccccc2)cc1,u,u,-4%,5%
CC[C@]1(C(=O)OC)[C@H]2C(=O)N(Cc3ccccc3)C(=O)[C@H]2[C@H]2CN=C(SCC3CC3)N21,x,x,x,-2%
COc1ccc(C(=O)C2CCCN(Cc3cn(C)nc3-c3ccccc3)C2)cc1F (centres undefined),u,9.3µM*,9%,-1%
CC(=O)OC[C@]12CC[C@H]3[C@@](C)(CC[C@H]4C(C)(C)CCC[C@]34C)[C@@H]1C[C@H](C1=CC(=O)O[C@@H]1OC(C)=O)O2,x,x,x,-7%
COc1cccc(-c2nc3ccc(C(=O)N4CCCC(O)C4)cc3o2)c1 (centres undefined),1%,10µM*,1%,1%
O=C(Cn1c(=O)nc(-c2ccccc2F)c2cc(Cl)ccc21)NCCCc1ccccc1,x,x,8%,x
N#Cc1ccc(CSc2nnc(-c3ccccc3)n2Cc2ccco2)cc1,-14%,u,-1%,-1%
COc1ccc(OC)c(-c2cc(C3CCN(C(=O)OC(C)(C)C)CC3)[nH]n2)c1,u,10µM*,0%,1%
Cc1nn(CCC#N)c(NC(=O)c2ccc(Cl)cc2Cl)c1P(=O)(Nc1ccc([N+](=O)[O-])cc1)N1CCOCC1 (centres undefined),8.3µM*,x,21%,2%
Cc1ccc2nc3n(c(=O)c2c1)-c1ccccc1C(=O)NC3Cc1ccc(O)cc1 (centres undefined),x,x,x,3%
